Source: PubChem BioAssay
This is a sample that favours compounds with a hit; in the whole collection about 3.8% have one here.
HepG2 tox = counter-screen for TGF-b inhibitors: cytotoxicity in HepG2 cells; HepG2 CAGA-GFP viability, ATP luminescence, 18 h; Potency, µM (highest dose often 46.1 µM), for inactives: top-dose activity change, negative = cytotoxicity, most hits filed as cytotoxic; actives 0.76% (n = 410,000); AID 588856
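HepG2 CAGA-GFP cells (1000/well, DMEM with 1% FBS) received compound, then TGF-beta at 500 pg/mL final, and were incubated 18 hours at 37 degrees C. Viability was read by CellTiter-Glo luminescence. Media-only wells were set as complete cell-killing and DMSO as no toxicity.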
ATXN2 expr inh = ATXN2 expression inhibition | HEK-293 ATXN2-luciferase reporter, luminescence, 24 h | Potency, µM (doses to about 57 µM), for the others: at the top dose activity change, negative = inhibition, most hits filed as inhibitors | actives 0.72% (n = 360,000) | AID 1745845; note: % is set by controls: 0 for no effect and ±100 for the full control effect; nearly all actives have a fitted effect of over 55% in size
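qHTS (up to 57 uM final) was run with 24 h compound exposure of reporter cells at 37 °C. Each well was multiplexed: SteadyGlo luminescence measured ATXN2-luciferase expression after a fluorogenic Gly-Phe-AFC viability readout (25 uM final).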
S2 tox = viability counter-screen for ATXN expression inhibitors; S2 cells (HEK-293 line with an ATXN2-luciferase reporter) viability, CellTiter-Fluor protease fluorescence, 24 h; Potency, µM (series often up to 56.7 µM), usual class: cytotoxic; actives 0.49% (n = 400,000); AID 651635; note: nearly all actives have a fitted effect of over 40% in size
HT1080 IDH1KD tx = kills HT-1080 cells with IDH1 knockdown; actives 2% (n = 360,000); Potency, µM (highest dose often 46.1 µM), without a hit: at the highest dose activity, negative = toxicity, actives largely listed as cytotoxic; HT-1080 IDH1 knockdown viability, ATP luminescence, 48 h; AID 686971;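 note: 0% = DMSO wells and -100% = cell-free medium wells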
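After a 2 h attachment period, IDH1KD HT-1080 cells took pin-transferred compound for 48 h at 37 °C; ATP-based luminescence after 10 min room-temperature reagent incubation reported viability.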
TGFb SMAD3 inh = inhibitors of TGF-b signaling; HepG2 CAGA-GFP TGF-b/SMAD3 reporter, GFP fluorescence, 18 h; TGF-beta stimulated, 500 pg/mL final; Potency, µM (top dose mostly 46.1 µM), without a hit: at the highest dose activity, negative = inhibition, most hits filed as inhibitors; actives 1.2% (n = 410,000); note: % is set by controls: 0 for no effect and ±100 for the full control effect; nearly all actives have a fitted effect of over 65% in size
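First, reporter cells (HEPG2 CAGA-GFP) rested 2 h at 37 degrees C. Next, compounds were pinned in and TGF-beta added to 500 pg/mL final. After 18 h, GFP was imaged per cell and summed per well.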
HT1080NT lethal = kills 2HG-producing HT-1080-NT fibrosarcoma cells. actives 1.6% (n = 360,000). Potency, µM (top dose mostly 46.1 µM), inactives show at the top dose activity, negative = less viability, usual class: cytotoxic. HT-1080-NT fibrosarcoma viability, CellTiter-Glo ATP luminescence, 48 h;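 note: NT is the 2HG producing partner of a matched IDH1 knockdown line; 0% = DMSO-treated cells and -100% = media-only wells without cells; nearly all actives have a fitted effect of over 55% in size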
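Compounds were tested in concentration-response format on HT-1080-NT cells for 48 hours at 37 degrees C. Cell viability came from CellTiter-Glo luminescence; curves were classified by r2, response magnitude and activity.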
An asterisk follows results filed as active; [ ] = another dose, or the depositor's remark. Calls come from the whole dose curve; as a rule, active = well fitted curve in the direction sought with a large enough effect; inconclusive = small, poorly fitted or top-dose-only effect, or another doubt; inactive = no such curve, though single readings can be large; an effect the other way counts as inactive or inconclusive. Potency is the fitted concentration of half-maximal effect.

For CC(=O)NC(c1ccc(Cl)cc1Cl)c1ccc2cccnc2c1O (stereo unspecified) the results were HepG2 tox -4%, ATXN2 expr inh inconclusive, S2 tox inconclusive, HT1080 IDH1KD tx inconclusive, TGFb SMAD3 inh inconclusive and HT1080NT lethal inconclusive.
Screening Fc1ccc(-c2cc3ncc4c(n3n2)-c2cc(Cl)ccc2OC4)cc1 returned HepG2 tox -12%, ATXN2 expr inh 14%, S2 tox inactive and TGFb SMAD3 inh 0%.
CCC(=O)/C=C1/Sc2ccccc2N1CC was read as HepG2 tox 7%, ATXN2 expr inh 3%, S2 tox inactive, HT1080 IDH1KD tx 0%, TGFb SMAD3 inh -9% and HT1080NT lethal -2%.
Screening COc1cc(C(=O)N/N=C(\C)c2ccc3c(c2)OCO3)cc(OC)c1OC returned HepG2 tox -1%, ATXN2 expr inh -38%[11.3 µM], S2 tox inconclusive, HT1080 IDH1KD tx 3.7µM*, TGFb SMAD3 inh inconclusive and HT1080NT lethal 2.1µM*.
For CCOC(=O)c1sc(NC(=O)c2cc(-c3ccccc3)nc3ccccc23)c(C#N)c1C the results were HepG2 tox -4%, ATXN2 expr inh inconclusive, S2 tox inconclusive, HT1080 IDH1KD tx 5.2µM*, TGFb SMAD3 inh inconclusive and HT1080NT lethal 2.9µM*.
Screening Cc1cccc(NC(=O)C(=O)NNC(=O)c2ccc(C(C)(C)C)cc2)c1 returned HepG2 tox -3%, ATXN2 expr inh 14%, S2 tox inactive, HT1080 IDH1KD tx 8.2µM*, TGFb SMAD3 inh -1% and HT1080NT lethal 6.5µM*.
C=CCNc1nc(NCCOc2ccccc2Cl)c2sc(-c3ccccc3)cc2n1 was read as HepG2 tox -53%, ATXN2 expr inh inconclusive, S2 tox inconclusive, HT1080 IDH1KD tx inconclusive, TGFb SMAD3 inh inconclusive and HT1080NT lethal 18µM*.
Screening Cc1cnc2c3c(cc(Cl)c2c1)-c1ccccc1S(=O)(=O)N3 returned HepG2 tox -85% and TGFb SMAD3 inh 4µM*.
`CC(C)C(NS(=O)(=O)c1ccc2c(c1)oc(=O)n2C)C(=O)NCCc1ccc(Cl)cc1` (stereo unspecified) gave HepG2 tox 8%, ATXN2 expr inh 14%, S2 tox inactive and TGFb SMAD3 inh 3%.
CCOC(=O)C1=C(N)n2c(s/c(=C\c3ccco3)c2=O)=C(C(=O)OCC)C1c1ccco1 (stereo unspecified) was read as HepG2 tox 4%, ATXN2 expr inh -5%, S2 tox inactive, HT1080 IDH1KD tx 7.9µM*, TGFb SMAD3 inh 9% and HT1080NT lethal 16µM*.
`Cc1ccc(NC(=O)c2cn(-c3ccccc3)nc2-c2ccccc2)cc1` gave HepG2 tox -21%, ATXN2 expr inh -8%, S2 tox inactive and TGFb SMAD3 inh inconclusive.
`COc1ccc(CC(=O)Nc2sc3c(c2C(=O)Nc2cccc(C)c2)CCCCC3)cc1` gave HepG2 tox -18% and TGFb SMAD3 inh -23%.
For COc1ccc2nc3sc(C(=O)N4CCN(c5ccc(F)cc5)CC4)cc3cc2c1 the results were HepG2 tox 1%, ATXN2 expr inh 2%, S2 tox inactive and TGFb SMAD3 inh 13%.
`CCOc1ccc(C(=O)Nc2cccc(NC(=O)c3ccc(Cl)cc3Cl)c2)cc1` gave HepG2 tox -64% and TGFb SMAD3 inh 11µM*.
`COc1cccc(-c2cnc3c(NC=O)cc(-c4ccc(N(C)C)cc4)cn23)c1` gave HepG2 tox -2%, ATXN2 expr inh -6%, HT1080 IDH1KD tx 18µM*, TGFb SMAD3 inh inconclusive and HT1080NT lethal inconclusive.
CC(=O)n1c2ccccc2c2ccccc21 was read as HepG2 tox 7%, ATXN2 expr inh -4%, S2 tox inactive, HT1080 IDH1KD tx 3%, TGFb SMAD3 inh -1% and HT1080NT lethal 8%.
For Cc1nc2cc(NC(=O)C3CC34CCN(Cc3ccc(O)c(Cl)c3)CC4)ccc2s1 (stereo unspecified) the results were S2 tox inactive.
CCOc1ccccc1N1CC(c2nc3ccccc3n2CCCCOc2ccccc2)CC1=O (stereo unspecified) was read as HepG2 tox -1%, ATXN2 expr inh -7%, S2 tox inactive and TGFb SMAD3 inh inconclusive.
For COc1ccc(Cc2[nH]n3c(=O)cc(C(C)C)nc3c2-c2ccccc2)cc1 the results were HepG2 tox 11µM*, ATXN2 expr inh 22µM*, S2 tox inconclusive, HT1080 IDH1KD tx inconclusive, TGFb SMAD3 inh inconclusive and HT1080NT lethal inconclusive.
COc1cc(C)c(CN2CCc3nnc(C(C)NC(=O)c4cc(F)ccc4F)n3CC2)cc1C (stereo unspecified) was read as S2 tox inactive.
For C/C(=N\NC(=O)c1cccc(Br)c1)c1ccccn1 the results were HepG2 tox -35%, ATXN2 expr inh inconclusive, S2 tox inconclusive, HT1080 IDH1KD tx inconclusive, TGFb SMAD3 inh inconclusive and HT1080NT lethal inconclusive.
COc1ccc(NC(=O)C(=O)NCC(c2ccco2)N2CCc3ccccc32)cc1 (stereo unspecified) was read as HepG2 tox 0%, ATXN2 expr inh -12%, S2 tox inactive, HT1080 IDH1KD tx inconclusive, TGFb SMAD3 inh -18% and HT1080NT lethal 2%.
Screening CC(CNc1nc2ccccc2c2nc(-c3ccccc3)nn12)c1ccccc1 (stereo unspecified) returned HepG2 tox -6%, ATXN2 expr inh -2%, S2 tox inactive and TGFb SMAD3 inh 2%.
For CCCCCC1Nc2cc(C(F)(F)F)c(S(N)(=O)=O)cc2S(=O)(=O)N1 (stereo unspecified) the results were ATXN2 expr inh -1% and S2 tox inactive.
For CCOc1ccc(/C=C(\C#N)C(=O)Nc2sc3c(c2C(=O)OC)C(C(=O)OC)CC3)cc1OC (stereo unspecified) the results were HepG2 tox -6%, ATXN2 expr inh 10%, S2 tox inactive and TGFb SMAD3 inh 4%.
For CC(=O)N1CCc2c(sc3c2c(=O)n(-c2cc(Cl)ccc2C)c(=O)n3Cc2ccccc2F)C1 the results were HepG2 tox -32%, ATXN2 expr inh inconclusive, S2 tox inconclusive and TGFb SMAD3 inh 15%.
